# From PubChem BioAssay (NCATS)
# Inconclusive results are not listed. Unmarked numbers belong to inactive results. Calls of active or inactive are those of the source. Calls follow the shape of the dose curve; as a rule, active = well fitted cell-killing curve with a large enough effect; inconclusive = small, poorly fitted or top-dose-only effect, or effect the other way; inactive = no such curve, though single readings can be large or run the other way.
# Assay: Quantitative High-Throughput drug screen in 47 multiple myeloma cell lines against the NCATS MIPE library collection: KMS11_JCRBsus cell viability assay (AID 1919873); also: nearly all actives have a fitted effect of over 50% in size
# Conditions: KMS11 myeloma viability, CellTiter-Glo ATP luminescence, 48 h; series mostly up to 45.8 µM; viability (% of control): at the top concentration
# How it was run: (§1)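 500 cells/well per myeloma line exposed to pinned MIPE 4.0 compounds for 48 h at 37 °C, 5% CO2. Viability read as ATP by CellTiter-Glo luminescence, normalised to DMSO-only (100%) and media-only (0%) wells.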
# Potency is read from the fitted curve at half-maximal effect.
SMILES,Potency,viability (% of control)
CN1CCN2c3ccccc3Cc3ccccc3C2C1 (configuration not stated),23.5 µM (active),–
CN(Cc1cnc2nc(N)nc(N)c2n1)c1ccc(C(=O)N[C@@H](CCC(=O)O)C(=O)O)cc1,0.0935 µM (active),–
C[C@@H]1CC(=O)NN=C1c1ccc(NN=C(C#N)C#N)cc1,16.6 µM (active),–
CC(C)Cc1ccc(C(C)C(=O)O)cc1 (configuration not stated),–,109% [at 23.2 µM]
CCN1CCCC1CNC(=O)c1cc(S(=O)(=O)CC)c(N)cc1OC (configuration not stated),–,107%
OCCN(CCO)c1nc(N2CCCCC2)c2nc(N(CCO)CCO)nc(N3CCCCC3)c2n1,16.6 µM (active),–
Cc1cn([C@H]2C[C@H](N=[N+]=[N-])[C@@H](CO)O2)c(=O)[nH]c1=O,–,90.3%
O=C(C1CCCCC1)N1CC(=O)N2CCc3ccccc3C2C1 (configuration not stated),–,113%
COc1nc(C)nc(Cl)c1NC1=NCCN1,–,123%
Cc1cc(C(C)(C)C)c(O)c(C)c1CC1=NCCN1,–,91%
CCOC(=O)C(C)(C)Oc1ccc(Cl)cc1,–,89.8%
O=C(CCCN1CCC(O)(c2ccc(Cl)cc2)CC1)c1ccc(F)cc1,23.5 µM (active),–
O=C(Nc1ccc([N+](=O)[O-])cc1Cl)c1cc(Cl)ccc1O,0.526 µM (active),–
NS(=O)(=O)c1cc2c(cc1Cl)NCNS2(=O)=O,–,118%
COc1ccc2[nH]cc(CCNC(C)=O)c2c1,–,105%
NC12CC3CC(CC(C3)C1)C2,16.6 µM (active),–
Cn1cnc2c1c(=O)[nH]c(=O)n2C,9.35 µM (active),–
COc1cc2nc(N3CCN(C(=O)C4COc5ccccc5O4)CC3)nc(N)c2cc1OC (configuration not stated),18.7 µM (active),–
CN1C(C(=O)Nc2ccccn2)=C(O)c2ccccc2S1(=O)=O,–,119%
NCCS(=O)(=O)O,–,112%
CCc1cccc2c3c([nH]c12)C(CC)(CC(=O)O)OCC3 (configuration not stated),–,97.8%
Cc1cc(C(C)(C)C)cc(C)c1CC1=NCCN1,–,87%
COc1cc2c(c(OC)c1OC)-c1ccc(OC)c(=O)cc1[C@@H](NC(C)=O)CC2,–,0.0794%
CN1CCC(=C2c3ccccc3CC(=O)c3sccc32)CC1,–,78.7%
CN(C)CCCN1c2ccccc2CCc2ccc(Cl)cc21,20.9 µM (active),–
CC(C)NCC(O)c1ccc(O)c(O)c1 (configuration not stated),16.6 µM (active),–
O=C1N(c2ccccc2)c2ccccc2C1(Cc1ccncc1)Cc1ccncc1,–,116%
CS(=O)(=O)CCNCc1ccc(-c2ccc3ncnc(Nc4ccc(OCc5cccc(F)c5)c(Cl)c4)c3c2)o1,20.9 µM (active),–

# Assay: Quantitative High-Throughput drug screen in 47 multiple myeloma cell lines against the NCATS MIPE library collection: KMS28BM_JCRB cell viability assay (AID 1919874); also: nearly all actives have a fitted effect of over 35% in size
# Conditions: CellTiter-Glo ATP, 48 h; series mostly up to 45.8 µM; viability, % of control: at the top concentration
# How it was run: as §1
SMILES,Potency,"viability, % of control [%]"
CN1CCN2c3ccccc3Cc3ccccc3C2C1 (configuration not stated),23.5 µM (active),–
C[C@@H]1CC(=O)NN=C1c1ccc(NN=C(C#N)C#N)cc1,23.5 µM (active),–
CCN1CCCC1CNC(=O)c1cc(S(=O)(=O)CC)c(N)cc1OC (configuration not stated),–,103
OCCN(CCO)c1nc(N2CCCCC2)c2nc(N(CCO)CCO)nc(N3CCCCC3)c2n1,16.6 µM (active),–
Cc1cn([C@H]2C[C@H](N=[N+]=[N-])[C@@H](CO)O2)c(=O)[nH]c1=O,–,119
O=C(C1CCCCC1)N1CC(=O)N2CCc3ccccc3C2C1 (configuration not stated),–,112
COc1nc(C)nc(Cl)c1NC1=NCCN1,–,116
Cc1cc(C(C)(C)C)c(O)c(C)c1CC1=NCCN1,–,93.4
CCOC(=O)C(C)(C)Oc1ccc(Cl)cc1,–,107
Cn1cnc2c1c(=O)[nH]c(=O)n2C,14.8 µM (active),–
COc1cc2nc(N3CCN(C(=O)C4COc5ccccc5O4)CC3)nc(N)c2cc1OC (configuration not stated),16.6 µM (active),–
CCc1cccc2c3c([nH]c12)C(CC)(CC(=O)O)OCC3 (configuration not stated),–,102
CN(C)CCCN1c2ccccc2CCc2ccc(Cl)cc21,20.9 µM (active),–
CC(C)NCC(O)c1ccc(O)c(O)c1 (configuration not stated),7.43 µM (active),–
